Bioassay records deposited in PubChem BioAssay by several laboratories.
The list is not random: actives were taken first. Their share in the collection is about 2.4%.
PREPL inhibitor: human PREPL enzyme inhibition; recombinant PREPL, fluorescence polarization activity-based probe; inhibition, % at 5.96 µM; actives 0.68% (n = 320,000); AID 2751; in the data active = inhibition above about 43%;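 also: 0% = enzyme with DMSO and 100% = wells lacking enzyme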
Rpn11 inh: inhibitors of human proteasome Rpn11; human 26S proteasome, Ub4-pepOG fluorescence polarization; 20S core pre-blocked with epoxomicin; AID 588493; inhibition, % at 20 µM; actives 0.59% (n = 360,000);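 active = inhibition at 20 µM, scaled to each plate's controls, above about 33%, limit read from the data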
Target sequence (O00487 whole entry, looked up): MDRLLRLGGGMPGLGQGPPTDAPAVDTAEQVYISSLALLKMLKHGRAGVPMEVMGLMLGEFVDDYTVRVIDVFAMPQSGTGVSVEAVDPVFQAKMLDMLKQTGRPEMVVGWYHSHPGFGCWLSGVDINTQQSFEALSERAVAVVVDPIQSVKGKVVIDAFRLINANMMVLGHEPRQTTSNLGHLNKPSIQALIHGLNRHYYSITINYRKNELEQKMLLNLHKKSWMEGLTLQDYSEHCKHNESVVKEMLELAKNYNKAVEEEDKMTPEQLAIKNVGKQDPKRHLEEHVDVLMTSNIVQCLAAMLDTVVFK
PP1 inh: counter-screen for PP5 inhibitors: inhibitors of human PP1-alpha; purified PP1alpha, OMFP fluorescence; inhibition, % at 6.7 µM; actives 0.9% (n = 320,000); AID 2235;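 active = inhibition above the mean inhibition of all tested compounds plus 3 SD, computed separately for each screening campaign, cut at about 15% in these data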
Target sequence (P62136 whole entry, looked up): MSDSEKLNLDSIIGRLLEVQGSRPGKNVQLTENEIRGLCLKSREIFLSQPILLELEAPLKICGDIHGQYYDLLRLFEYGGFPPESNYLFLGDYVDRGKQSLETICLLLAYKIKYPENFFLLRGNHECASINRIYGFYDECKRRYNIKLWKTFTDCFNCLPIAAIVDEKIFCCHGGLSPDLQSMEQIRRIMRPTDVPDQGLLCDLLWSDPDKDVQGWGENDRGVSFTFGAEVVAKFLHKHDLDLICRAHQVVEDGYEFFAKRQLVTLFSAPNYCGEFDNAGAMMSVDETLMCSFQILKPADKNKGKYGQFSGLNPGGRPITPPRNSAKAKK
NadD inh: NadD (S. aureus) enzyme inhibition. purified NadD enzyme, colorimetric absorbance read-out. inhibition, % at 20 µM. actives 0.78% (n = 360,000). AID 602399; in the data active = inhibition above about 26%
PP5 inh: blocks human protein phosphatase 5 activity; purified PP5c, OMFP substrate fluorescence; inhibition, % at 6.7 µM; actives 0.18% (n = 320,000); AID 1987;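 active = inhibition above the campaign's mean inhibition across all tested compounds plus 3 SD, cut at about 9.5% in these data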;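 also: 0% = DMSO only and 100% = 100 µM cantharidin control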
NadD conf: confirmation of Staphylococcus aureus NadD inhibitors; purified S. aureus NadD, colorimetric enzyme assay; shares compounds with NadD inh; actives 13% (n = 2,000); inhibition, % at 20 µM; in the data active = inhibition mostly above about 42%, no sharp cut-off; inactive = mostly below about 42%
Numbers without * were called inactive; x = no result given.

SMILES | PREPL inhibitor | Rpn11 inh | PP1 inh | NadD inh | PP5 inh | NadD conf
O=C(NCC(F)(F)F)c1ccc(S(=O)(=O)N2CCN(C(=O)C3CCCO3)CC2)cc1 (stereo not drawn) | 1.1 | -6.5 | -0.7 | 2.9 | -0.4 | x
Nc1ccc2nc(-c3ccc(Cl)cc3)[nH]c2c1 | 17.5 | 7.5 | 7.6 | 10.8 | 2.6 | x
c1cc2c(cc1C1CCCCC1)c1c3n2CCCNC3CCC1 (stereo not drawn) | 35.3 | 11.3 | 6.9 | 3.2 | 4.0 | x
Cc1c(Cl)cccc1NC(=O)CCC(=O)NNC(=O)c1ccco1 | 9.5 | 0.3 | -0.8 | -2.9 | -1.2 | x
Cc1cccn2c(=O)c3cc(C(N)=S)c(=N)n(CCCOC(C)C)c3nc12 | 18.9 | 19.2 | 10.1 | 51.9* | 0.6 | 2.4
CN1CCc2c(sc(NC(=O)c3ccc(S(=O)(=O)N4CCCC4)cc3)c2C(N)=O)C1 | 5.4 | x | -2.8 | 1.4 | 2.3 | x
FC(F)(F)c1ccccc1Cc1c(-c2ccco2)nc2ccc(Br)cn12 | x | 16.3 | x | 37.0* | x | 11.0
Cc1ccc(C)c(N2CCN(S(=O)(=O)c3ccc4[nH]c(=O)c(=O)[nH]c4c3)CC2)c1 | 5.5 | -2.1 | 6.3 | 32.1* | 2.8 | 53.5*
Cc1oc2c(cc(NS(=O)(=O)c3ccc4c5c(cccc35)C(=O)N4)c3ccccc32)c1C(=O)OC(C)C | 3.8 | 21.7 | 1.0 | 30.5* | -0.3 | 36.7*
O=C(OCC(=O)c1ccc(Cl)cc1Cl)c1ccc2c(c1)C(=O)N(c1cccc3ncccc13)C2=O | 24.5 | 1.4 | -3.2 | 42.7* | -1.6 | 7.1
Cc1cc(C)n2nc(-c3ccccc3)c(-c3ccccc3)c2n1 | -4.5 | -1.5 | 0.8 | -8.0 | 2.6 | x
C/C(=N\NC(=S)Nc1ccc(C)cc1)c1cccc(N)c1 | 5.1 | 10.3 | -5.0 | 26.8* | 2.4 | 17.4
COc1cccc(/C=N/Nc2nccnc2Cl)c1O | x | -7.2 | x | -4.1 | x | x
CCN(C(=O)CN1C(=O)COc2ccc(S(=O)(=O)N3CCCCCC3)cc21)c1cccc(C)c1 | 8.4 | -2.4 | -0.6 | 3.1 | 2.2 | x
Cc1ccc2[nH]c(=O)c(C(c3nnnn3Cc3ccccc3)N3CCc4ccccc43)cc2c1 (stereo not drawn) | -0.3 | 4.3 | 7.4 | 31.6* | 3.4 | 21.5
N#C/C(=C\c1ccc(-c2ccc([N+](=O)[O-])cc2)o1)C(=O)Nc1nc(-c2cccs2)cs1 | 11.2 | 4.9 | 0.9 | 40.1* | 0.6 | 3.9
COc1ccc(C2=NN(C(=O)CN3CCCC3)C(c3ccc(OC)cc3)C2)cc1 (stereo not drawn) | -0.6 | -5.3 | 0.1 | -0.5 | -0.6 | x
S=c1[nH]nc(-c2cc(-c3ccccc3)n[nH]2)n1/N=C/C(Br)=C/c1ccccc1 | 6.7 | -5.9 | 10.3 | 61.8* | 2.0 | 3.4
CCN=C1NN=C(c2cc(C)n(CCc3ccccc3)c2C)CS1 | x | 8.2 | x | 17.0 | x | x
COc1ccc(NCC(=O)N/N=C2\CCc3ccccc32)cc1 | 19.9 | 6.5 | 2.9 | 30.5* | 0.6 | 7.3
Cc1ccc(Nc2nc3ccccc3nc2Nc2c(C)n(C)n(-c3ccccc3)c2=O)cc1 | -1.1 | 0.1 | 0.7 | 35.0* | 2.6 | 0.4
CCc1ccc(CNC(=O)CCc2cn(C)c3ccccc23)cc1 | 0.2 | 0.8 | -1.5 | -0.4 | 2.0 | x
COc1ccccc1/C=C/C=c1\sc2nc(=O)c(Cc3ccccc3)nn2c1=O | 12.2 | 12.6 | 7.4 | 37.1* | 0.9 | 18.6
Cc1ccc(S(=O)(=O)N2CCCC(c3nc4c(nnn4Cc4ccc5c(c4)OCCO5)c(=O)[nH]3)C2)cc1 (stereo not drawn) | -2.9 | -3.9 | 1.2 | 37.1* | 0.6 | 30.1
CC1CCCCC1NC(=O)COC(=O)c1ccc2c(c1)OCCO2 (stereo not drawn) | 1.8 | 5.7 | -4.3 | -1.3 | 0.9 | x
SMILES | PREPL inhibitor | Rpn11 inh | PP1 inh | NadD inh | PP5 inh | NadD conf
NS(=O)(=O)c1ccc(NC(=O)/C(=C/c2ccncc2)NC(=O)c2ccccc2)cc1 | -1.1 | 4.5 | -3.6 | -0.6 | 3.8 | x
COc1cccc(/C=N/n2c(N)c(S(=O)(=O)c3cccs3)c3nc4ccccc4nc32)c1OC | -6.1 | 1.2 | -3.1 | 6.5 | 0.0 | x
Cc1ccc(C)c(-n2ccnc2SCC(=O)c2c(N)n(C3CC3)c(=O)[nH]c2=O)c1 | 4.8 | -2.6 | -3.5 | 2.8 | 3.7 | x
CC1CC(C)(C)NC(=S)N1CCC(=O)N1CCc2ccccc21 (stereo not drawn) | 15.1 | -4.2 | -3.9 | 1.7 | -2.3 | x
O=C1/C(=C\c2ccco2)SC(=S)N1C1CCCCC1 | -5.2 | x | -3.1 | x | 1.5 | x
COc1ccc(CCNCc2cc(C)n(-c3ccc(OC)cc3)c2C)cc1 | -1.4 | 4.3 | 2.2 | 8.2 | 2.4 | x
O=C(NC1CCCCC1)c1cccc2c1C(=O)c1ccc(N3CCCC3)cc1S2(=O)=O | 9.7 | x | x | 10.4 | x | x
Cc1ccc2c(c1)N(C(=O)CCC(=O)NC1CCCCCC1)CCO2 | -4.2 | 3.1 | -2.4 | 0.4 | -1.5 | x
C[C@@H]1CN([C@@H](C)CO)C(=O)c2cc(/C=C/c3ccccc3)cnc2O[C@@H]1CN(C)S(=O)(=O)c1ccc(F)cc1 | x | -1.9 | x | 3.9 | x | x
O=C(O)c1cc(-c2ccccc2)n(-c2ccccc2C(=O)O)n1 | -11.3 | 6.7 | 0.7 | 6.0 | -0.8 | x
CC1=CC(C)(C)n2c(O)c(C3=NC(=S)NC3=O)c3cc(OC(=O)c4cccc5ccccc45)cc1c32 | 7.7 | -2.2 | -4.9 | 55.5* | 0.3 | 6.5
Cc1cccc(COc2ccc(/C=N/NC(=O)c3nnn(-c4nonc4N)c3CN3CCCCC3)cc2)c1 | -4.2 | 5.4 | -0.2 | 30.7* | 0.2 | 10.4
Cc1nn(-c2ccccc2)c(N2CCCC2)c1/C=N/NC(=O)c1cccc(S(=O)(=O)Nc2ccc(Cl)cc2)c1 | 14.2 | 10.1 | 12.8 | 53.5* | 2.2 | 55.2*
COc1ccccc1Nc1ncc(-c2cccs2)s1 | 7.0 | 34.1 | -1.7 | 39.5* | 1.9 | 18.5
N#CNC(=Nc1cccc(F)c1)SCc1cccc(F)c1 | 4.8 | -3.9 | 0.9 | 0.1 | 2.0 | x
CC(=O)N1CCCc2cc(S(=O)(=O)Nc3ccccc3C)ccc21 | -8.5 | 3.3 | -2.9 | 5.3 | 0.8 | x
Cc1ccc(C(=O)c2oc3ccccc3c2NC(=O)c2cc(-c3ccccc3O)n[nH]2)cc1 | 0.5 | -6.5 | 1.8 | 34.1* | -0.5 | 4.6
CC(C)c1ccc(NC(=O)CCS(=O)(=O)c2cccc3nonc23)cc1 | 1.9 | 1.7 | -1.8 | -4.3 | -0.1 | x
Cc1cc(C)cc(NC(=O)CCc2nc3sc4c(c3c(=O)[nH]2)CCCC4)c1 | -4.7 | 33.9 | 4.6 | 11.6 | 0.0 | x
CC1CC(NC(=O)c2c(O)nc3sccn3c2=O)CC(C)(C)C1 (stereo not drawn) | -11.7 | -5.1 | 11.8 | 34.9* | 0.5 | 24.4
CCCCCCc1cc2cc(S(=O)(=O)c3ccc(Cl)cc3)c(=O)oc2cc1O | -3.1 | 7.2 | 0.1 | 36.5* | 2.0 | 2.3
COc1cc(OC)cc(C(=O)Oc2ccc(/C=N/Nc3nc4ccccc4s3)cc2OC)c1 | 6.5 | 15.3 | 0.9 | 37.4* | 5.2 | 10.2
O=S1(=O)C[C@@H](N2CCC(Cc3ccccc3)CC2)[C@H](COCc2ccccc2)N1 | x | 8.7 | x | -9.2 | x | x
CC1CCCCC1N1CN=C(Nc2nc3ccccc3s2)NC1 (stereo not drawn) | 4.8 | -9.6 | 0.5 | -0.2 | 1.7 | x
